Reference: PubChem BioAssay (NCI)
The panel holds about 83,000 compounds, 20% with a hit somewhere; the sample as a whole holds those more often.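 Growth was measured after 48 h exposure to one concentration of compound in 96-well plates. Values under 10 count as active.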

Legend:
Assay in all cases: NCI-60 one-dose screen, 48 h (100 = growth as untreated, 0 = no growth, -100 = all killed)
Settings in all cases: 10 µM unless noted
SR leukemia = test system: SR leukemia
RPMI-8226 leukemia = test system: RPMI-8226 leukemia
OVCAR-8 ovarian = test system: OVCAR-8 ovarian
OVCAR-5 ovarian = test system: OVCAR-5 ovarian
OVCAR-4 ovarian = test system: OVCAR-4 ovarian
SK-OV-3 ovarian = test system: SK-OV-3 ovarian
IGROV1 ovarian = test system: IGROV1 ovarian
OVCAR-3 ovarian = test system: OVCAR-3 ovarian
T-47D breast = test system: T-47D breast
BT-549 breast = test system: BT-549 breast
MDA-MB-435 melanoma = test system: MDA-MB-435 melanoma
SW-620 colon = test system: SW-620 colon
HCT-116 colon = test system: HCT-116 colon
HCC-2998 colon = test system: HCC-2998 colon
KM12 colon = test system: KM12 colon
HS 578T breast = test system: HS 578T breast
NCI/ADR-RES ovarian = test system: NCI/ADR-RES ovarian
MCF7 breast = test system: MCF7 breast

Measured: growth

O=C(O)Cc1cccc2ccccc12
inactive: SR leukemia 94.5% | RPMI-8226 leukemia 104% | OVCAR-8 ovarian 110% | OVCAR-5 ovarian 102% | OVCAR-4 ovarian 122% | SK-OV-3 ovarian 103% | IGROV1 ovarian 112% | OVCAR-3 ovarian 111% | T-47D breast 103% | BT-549 breast 107% | MDA-MB-435 melanoma 104% | SW-620 colon 102% | HCT-116 colon 106% | HCC-2998 colon 95.9% | KM12 colon 107%

Cc1nc(C)c(C(=O)O)cc1C(=O)O
inactive: SR leukemia 100% | RPMI-8226 leukemia 106% | OVCAR-8 ovarian 115% | OVCAR-5 ovarian 97.5% | OVCAR-4 ovarian 122% | SK-OV-3 ovarian 104% | IGROV1 ovarian 124% | HS 578T breast 124% | NCI/ADR-RES ovarian 107% | T-47D breast 122% | MDA-MB-435 melanoma 110% | SW-620 colon 109% | MCF7 breast 109% | HCT-116 colon 111% | HCC-2998 colon 101% | KM12 colon 117%

CSc1cnc2ccccc2n1
inactive: SR leukemia 95.4% | RPMI-8226 leukemia 109% | OVCAR-8 ovarian 95.5% | OVCAR-5 ovarian 101% | OVCAR-4 ovarian 115% | SK-OV-3 ovarian 97.2% | IGROV1 ovarian 104% | HS 578T breast 98.8% | NCI/ADR-RES ovarian 103% | T-47D breast 81% | BT-549 breast 94.6% | MDA-MB-435 melanoma 103% | SW-620 colon 93.9% | MCF7 breast 98.9% | HCT-116 colon 99.2% | HCC-2998 colon 98.5% | KM12 colon 101%
